We go through seven compounds from PubChem BioAssay.

The structures appear in SMILES notation. Activity calls are given as the source filed them. Unless noted, the rule behind the calls is not given here.

Experiment [1] is described as follows: anti-His antibody binders, primary screen, artefact control for SMM control protein annotation, biochemical, small-molecule microarray, 635 nm fluorescence (AID 1128).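 Note: score merges feature fluorescence with signal-to-noise for each printed compound spot.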 The conditions noted are these: anti-His Alexa647 antibody binding, higher = more signal.
Experiment [2] relates to Human papillomavirus type 1a E7 protein (residues 1-88). The experiment can be described thus: HPV1a E7 small-molecule binders, primary screen, biochemical, small-molecule microarray, residues 1-88, 635 nm (AID 1129). To be noted: small-molecule microarray binding, fluorescence 635 nm; higher = more signal.
Experiment [3] has as its target Focal adhesion kinase 1 (Homo sapiens) (UniProt Q05397). The experiment can be described thus: small-molecule microarray binders of FAK, primary screen, biochemical, 635/667 nm fluorescence, BSA, DTT (AID 1130).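 Note: composite of spot emission at 667 nm and signal to noise over triplicate slides.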 To be noted: PTK2 binding, 635 nm fluorescence, higher = more signal.
The test system of experiment [4] is Fibrinogen (Alexa647-labelled). Nature of the experiment: fibrinogen binders on compound microarrays, profiling panel, artefact control for SMM control-protein annotation, biochemical, small-molecule microarray, 635/667 nm fluorescence (AID 1131).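 Note: z-score merges 667 nm fluorescence with per-spot signal-to-noise over triplicate slides.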 The conditions noted are these: fibrinogen-A647 binding fluorescence, higher = more signal.
Experiment [5] has as its target Follistatin (Homo sapiens) (UniProt P19883). The experiment can be described thus: follistatin binders on small-molecule microarrays, primary screen, biochemical, small-molecule microarray, 635/667 nm fluorescence (AID 1132). The conditions noted are these: FST binding, 635 nm fluorescence, higher = more signal.
Experiment [6] deals with Fibroblast growth factor 2 (Homo sapiens) (UniProt P09038). The experiment can be described thus: FGF2 binders on small-molecule microarrays, primary screen, biochemical, small-molecule microarray, 635/667 nm fluorescence (AID 1133). To be noted: small-molecule microarray binding, FGF2, fluorescence 635/667; higher = more signal.
Sequence of Fibroblast growth factor 2 (Homo sapiens) (P09038 whole entry, looked up): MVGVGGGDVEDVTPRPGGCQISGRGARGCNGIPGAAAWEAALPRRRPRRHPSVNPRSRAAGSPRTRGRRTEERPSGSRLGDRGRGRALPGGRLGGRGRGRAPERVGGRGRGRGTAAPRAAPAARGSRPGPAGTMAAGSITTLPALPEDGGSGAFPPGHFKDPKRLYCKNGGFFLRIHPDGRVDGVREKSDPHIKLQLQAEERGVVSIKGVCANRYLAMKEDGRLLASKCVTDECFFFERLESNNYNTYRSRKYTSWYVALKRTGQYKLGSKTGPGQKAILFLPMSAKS
The nature of experiment [7]: mitochondrial membrane potential change in A549 cells, profiling panel, cell-based, JC-1 fluorescence, basal, 24 h, 100 nL (AID 1138).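 Note: A549 lung adenocarcinoma cells under basal conditions with no added stimulus; test concentration not given here.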 To be noted: higher = more signal.
In experiment [8] the test system is Lefty1. Nature of the experiment: Lefty1 binders on small-molecule microarrays, primary screen, biochemical, small-molecule microarray, 635/667 nm fluorescence (AID 1139). To be noted: small-molecule microarray binding, fluorescence 635/667; higher = more signal.
Experiment [9] relates to wheat germ agglutinin (Triticum aestivum), Alexa647-labelled. The experiment can be described thus: wheat germ agglutinin binders on compound microarrays, profiling panel, artefact control for SMM control-protein annotation, biochemical, small-molecule microarray, 635/667 nm fluorescence (AID 1140).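 Note: score merges 667 nm feature emission with signal to noise over triplicate slides.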 The conditions noted are these: WGA-A647 binding, 635 nm fluorescence, higher = more signal.

The target of experiment [10] is Luciferin 4-monooxygenase (Photinus pyralis) (UniProt P08659). Nature of the experiment: firefly luciferase enzyme inhibitors, primary screen, biochemical, luminescence, purified enzyme, 2006 set (AID 1141).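 Note: cell-free assay with purified firefly luciferase at 100 ng per well in PBS; test concentration not given here.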 The conditions noted are these: SteadyGlo luminescence, 30 min, higher = more signal, called active from +8 up or from −8 down.
Sequence of Luciferin 4-monooxygenase (Photinus pyralis) (P08659 whole entry, looked up): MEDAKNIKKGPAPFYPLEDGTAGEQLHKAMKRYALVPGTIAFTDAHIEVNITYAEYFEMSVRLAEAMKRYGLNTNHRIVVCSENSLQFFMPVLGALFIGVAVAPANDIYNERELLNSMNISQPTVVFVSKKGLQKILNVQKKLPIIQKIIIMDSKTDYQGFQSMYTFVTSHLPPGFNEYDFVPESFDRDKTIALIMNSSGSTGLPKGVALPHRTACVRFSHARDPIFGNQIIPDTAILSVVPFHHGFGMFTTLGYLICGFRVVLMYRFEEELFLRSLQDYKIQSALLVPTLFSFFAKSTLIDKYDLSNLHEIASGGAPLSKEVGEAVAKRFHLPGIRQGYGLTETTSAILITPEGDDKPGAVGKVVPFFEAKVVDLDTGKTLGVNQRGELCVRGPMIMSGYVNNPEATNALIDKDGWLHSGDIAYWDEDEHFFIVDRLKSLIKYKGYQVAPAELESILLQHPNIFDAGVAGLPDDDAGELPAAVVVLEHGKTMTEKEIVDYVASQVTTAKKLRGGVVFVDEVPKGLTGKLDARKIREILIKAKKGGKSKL
Experiment [11] has as its system Wnt5a (protein binding on small-molecule microarray). Nature of the experiment: Wnt5a binders on small-molecule microarray, primary screen, biophysical, 635/667 nm fluorescence (AID 1142).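 Note: fluorescence read at 667 nm with signal to noise per printed feature.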 The conditions noted are these: 635 nm fluorescence, higher = more signal.
A short description of experiment [12]: cell viability in Huh7 cells, primary screen, cytotoxicity control for HCV replication inhibitor project, CellTiter-Glo luminescence, basal, 48 h (AID 1143).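 Note: Huh7 hepatoma cells carrying a hepatitis C replication reporter with no stimulus; test concentration not given here.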 To be noted: Huh7 HCV replicon, higher = more signal, called active from +8 up or from −8 down. In general terms: In ATP-based viability assays light output follows the ATP content of the culture.
Experiment [13] can be described thus: P. aeruginosa biofilm formation inhibitors, primary screen, PAO1 strain, BacTiter-Glo luminescence, LB-PBS (AID 1144). The conditions noted are these: 12 h, higher = more signal.
Experiment [14] in a line: CREB reporter modulators without forskolin, primary screen, cell-based, PC12, CRE-LacZ reporter, unstimulated (AID 1145). The conditions noted are these: no forskolin, luminescence, 4.5 h, higher = more signal, called active from +8 up or from −8 down.
The nature of experiment [15]: CREB reporter modulators under forskolin, primary screen, cell-based, PC12, CRE-LacZ reporter, forskolin-stimulated (AID 1146).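 Note: PC12 cells with 6xCRE LacZ reporter stimulated by forskolin 10 µM; beta-galactosidase reporter signal reflecting CREB driven transcription.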 To be noted: luminescence, 4.5 h, higher = more signal, called active from +8 up or from −8 down.
Experiment [16] deals with Streptavidin (Streptomyces avidinii) (UniProt P22629). Nature of the experiment: streptavidin binders on small-molecule microarray, primary screen, artefact control for SMM compound annotation, biophysical, 635/667 nm fluorescence (AID 1147).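 Note: signal reflects streptavidin binding to arrayed compounds as a control protein.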 To be noted: streptavidin binding, higher = more signal.
Sequence of Streptavidin (Streptomyces avidinii) (P22629 whole entry, looked up): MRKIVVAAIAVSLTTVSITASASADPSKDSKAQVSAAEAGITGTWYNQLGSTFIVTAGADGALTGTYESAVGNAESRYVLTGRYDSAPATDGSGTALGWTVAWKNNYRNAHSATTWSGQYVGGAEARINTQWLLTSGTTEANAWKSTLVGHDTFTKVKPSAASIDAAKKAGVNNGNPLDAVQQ
Experiment [17] in a line: small-molecule binders of probe aInhba, primary screen, biochemical, small-molecule microarray, 635/667 nm fluorescence (AID 1148).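 Note: score merges 667nm spot fluorescence with signal-to-noise for antibody binding to printed compounds.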 To be noted: higher = more signal.
Experiment [18] concerns the target Torsin-1A (Homo sapiens) (UniProt O14656). The experiment can be described thus: torsin A binders from cell lysate, primary screen, small-molecule microarray, wild-type, 635/667 nm (AID 1149). To be noted: COS7 hTOR1A-WT lysate, 635 nm fluorescence, higher = more signal.
Experiment [19] shares this target. Nature of the experiment: small-molecule binders of mutant TOR1A in lysate, primary screen, cell lysate, small-molecule microarray, COS7 lysate, 635/667 nm fluorescence (AID 1150).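 Note: score pools 667 nm emission and signal to noise measuring lysate protein binding.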 The conditions noted are these: COS7 hTOR1A mutant lysate, 635 nm fluorescence, higher = more signal.
In experiment [20] the test system is Sonic hedgehog protein (Shh). The experiment can be described thus: small-molecule binders of Shh protein, primary screen, biochemical, small-molecule microarray, 635/667 nm fluorescence (AID 1151).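 Note: Shh protein binding to compounds spotted on small-molecule microarray slides; score combines spot fluorescence intensity with signal-to-noise across triplicate slides.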 To be noted: small-molecule microarray binding, 635 nm fluorescence; higher = more signal.

Sequence of Focal adhesion kinase 1 (Homo sapiens) (Q05397 whole entry, looked up): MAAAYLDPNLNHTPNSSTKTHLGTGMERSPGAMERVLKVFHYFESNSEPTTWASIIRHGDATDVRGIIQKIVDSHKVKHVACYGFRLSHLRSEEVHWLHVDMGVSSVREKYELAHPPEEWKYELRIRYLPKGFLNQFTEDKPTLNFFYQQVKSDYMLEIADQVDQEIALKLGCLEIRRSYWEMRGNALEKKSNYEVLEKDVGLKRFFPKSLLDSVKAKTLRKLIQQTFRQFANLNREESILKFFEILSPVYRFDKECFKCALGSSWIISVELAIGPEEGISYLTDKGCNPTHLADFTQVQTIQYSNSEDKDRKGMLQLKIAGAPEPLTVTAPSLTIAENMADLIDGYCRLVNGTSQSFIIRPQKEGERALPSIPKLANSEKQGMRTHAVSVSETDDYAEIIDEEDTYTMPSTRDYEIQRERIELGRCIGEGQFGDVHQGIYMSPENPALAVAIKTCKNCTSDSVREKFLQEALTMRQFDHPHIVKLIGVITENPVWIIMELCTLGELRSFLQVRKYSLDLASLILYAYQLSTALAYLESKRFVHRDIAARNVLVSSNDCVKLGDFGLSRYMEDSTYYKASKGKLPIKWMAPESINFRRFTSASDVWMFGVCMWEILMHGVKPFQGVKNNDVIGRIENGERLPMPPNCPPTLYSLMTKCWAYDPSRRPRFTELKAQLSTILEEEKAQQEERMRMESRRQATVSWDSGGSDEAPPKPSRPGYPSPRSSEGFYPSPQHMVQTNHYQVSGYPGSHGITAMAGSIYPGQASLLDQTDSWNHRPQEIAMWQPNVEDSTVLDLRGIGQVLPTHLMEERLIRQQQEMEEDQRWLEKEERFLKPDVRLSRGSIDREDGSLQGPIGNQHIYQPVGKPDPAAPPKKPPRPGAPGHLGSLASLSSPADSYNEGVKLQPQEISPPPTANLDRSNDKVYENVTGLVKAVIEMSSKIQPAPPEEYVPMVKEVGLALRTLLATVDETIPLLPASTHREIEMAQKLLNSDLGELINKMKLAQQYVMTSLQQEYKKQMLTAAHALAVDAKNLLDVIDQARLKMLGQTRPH
Sequence of Follistatin (Homo sapiens) (P19883 whole entry, looked up): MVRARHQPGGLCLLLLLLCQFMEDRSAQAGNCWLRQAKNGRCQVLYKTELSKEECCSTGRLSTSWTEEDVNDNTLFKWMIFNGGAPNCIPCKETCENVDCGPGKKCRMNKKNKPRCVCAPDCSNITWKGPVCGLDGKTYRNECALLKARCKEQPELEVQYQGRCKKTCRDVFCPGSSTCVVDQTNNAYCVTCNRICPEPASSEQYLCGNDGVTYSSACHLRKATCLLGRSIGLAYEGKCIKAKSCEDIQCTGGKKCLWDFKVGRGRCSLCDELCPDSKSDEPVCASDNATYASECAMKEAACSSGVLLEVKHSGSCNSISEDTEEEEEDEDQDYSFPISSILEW
Sequence of Torsin-1A (Homo sapiens) (O14656 whole entry, looked up): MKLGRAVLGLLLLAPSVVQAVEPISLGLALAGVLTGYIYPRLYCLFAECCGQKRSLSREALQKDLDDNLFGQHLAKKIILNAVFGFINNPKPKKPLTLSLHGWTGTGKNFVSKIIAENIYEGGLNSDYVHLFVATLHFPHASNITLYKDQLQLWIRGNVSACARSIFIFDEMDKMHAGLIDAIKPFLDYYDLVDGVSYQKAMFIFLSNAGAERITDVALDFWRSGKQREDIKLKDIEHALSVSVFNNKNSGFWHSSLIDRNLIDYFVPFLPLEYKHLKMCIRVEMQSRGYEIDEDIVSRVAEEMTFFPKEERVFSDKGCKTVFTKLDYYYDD

Turning to `COc1ccccc1CN1C(=O)c2ccccc2[C@](Cc2ccccc2I)(C(=O)NCc2ccccc2)[C@@H]1c1ccc(CO)cc1`, the composite z-score was -0.0448 in [1]; 0.406 in [2]; -0.2 in experiment [3]; 0.414 in experiment [4]; -0.526 in [5]; -0.243 in [6]. Also, the composite z-score was -0.88 in experiment [8]; 0.687 in experiment [9]; 0.0733 in [11]; -0.476 in experiment [16]; 0.0627 in experiment [17]; 0.999 in experiment [18]. The values for the composite z-score in [19] and in [20] were 2.06 and -0.197, respectively. The z-score is 0.109 in [7]; 0.0375 (inactive) in experiment [10]; -0.553 (inactive) in experiment [12]; 0.166 (inactive) in [13]; -0.412 (inactive) in experiment [14]; -0.0005 (inactive) in experiment [15].
Turning to `CCCCCCC#C[Si](O[C@H](c1ccccc1)c1cn([C@H](C)c2ccccc2)nn1)(C(C)C)C(C)C`, the composite z-score in experiment [1] is 0.475; in [2] it was 0.386; in [3] it was -0.159; in experiment [4], 0.574; in experiment [5], 0.441; in experiment [6], 0.555. The composite z-score was 0.547 in experiment [8]; 0.144 in experiment [9]; -0.0509 in experiment [11]; 0.247 in experiment [16]; -0.361 in [17]; 0.381 in experiment [18]. The figures for the composite z-score in [19] and in [20] were 1.26 and 0.573, respectively. Besides, the z-score was 3.27 in experiment [7]; 0.425 (inactive) in experiment [10]; -0.658 (inactive) in experiment [12]; 0.121 (inactive) in [13]; -0.127 (inactive) in experiment [14]; 0.15 (inactive) in experiment [15].
As for `COC(=O)[C@@]1(Cc2ccc(OC)cc2)[C@H]2c3cc(C(=O)N(C)C)n(CCSCCO)c3C[C@H]2CN1C(=O)c1ccccc1`, the composite z-score in experiment [1] is 0.957; in experiment [2] it was 1.32; in experiment [3], 1.68; in experiment [4], 0.971; in experiment [5], 0.108; in experiment [6], -0.569. In addition, the composite z-score in experiment [8] was -1.03; in experiment [9], 0.515; in experiment [11], 0.706; in experiment [16], 0.872; in [17] it was 0.351; in experiment [18] it was -0.101. Also, the composite z-score is 0.199 in [19] and -0.824 in experiment [20]. Further, the z-score in experiment [7] is -0.399; in experiment [10], -0.572 (inactive); in experiment [12], -2.19 (inactive); in experiment [13], 0.565 (inactive); in experiment [14], -0.954 (inactive); in experiment [15] it was 0.325 (inactive).
As to `C=CCNC(=O)[C@H]1[C@@H]2C(=O)O[C@@H](c3ccccc3)[C@@H](c3ccccc3)N2[C@@H](c2ccc(OCCO)cc2)[C@]12C(=O)N(C(=O)OCCOC)c1ccc(C#CC3(O)CCCCCC3)cc12`, the composite z-score was 0.632 in experiment [1]; 1.21 in experiment [2]; 1.32 in experiment [3]; 0.888 in experiment [4]; 1.36 in [5]; 1.58 in [6]. The composite z-score stood at 1.47 in experiment [8]; 0.777 in experiment [9]; 0.558 in [11]; 0.37 in [16]; 0.569 in [17]; 1.79 in [18]. Further, the composite z-score in experiment [19] came to 0.907; in [20] it was 1.65. Moreover, the z-score in experiment [7] was 0.208; in experiment [10], -1.86 (inactive); in [12], -2.88 (inactive); in [13] it was -0.148 (inactive); in [14] it was 0.761 (inactive); in experiment [15] it was 0.309 (inactive).
In the case of `C=C(COC)/C(=C/C[C@H](OC(C)=O)c1ccccc1OCCO)c1cnc2ccccc2c1`, the composite z-score in experiment [1] was 1.91; in experiment [2], 0.977; in experiment [3], 0.528; in experiment [4], 0.325; in [5] it was 1.29; in experiment [6] it was 0.394. Further, the composite z-score in experiment [8] turned out to be 0.814; in experiment [9], 0.666; in [11], 0.704; in experiment [16], 0.351; in [17] it was 0.0183; in experiment [18], 0.0548. In addition, the figures for the composite z-score in [19] and in experiment [20] were 0.794 and 1.65, respectively. Also, the z-score in experiment [7] was 0.0177; in experiment [10] it was 0.0631 (inactive); in [12], -0.0339 (inactive); in experiment [13], -0.543 (inactive); in experiment [14] it was 0.131 (inactive); in experiment [15], 0.128 (inactive).
Consider `C=CC[C@@]1(C(=O)OC)N=C(c2ccc(OCCCO)cc2)O[C@@H]1c1ccccc1CN=[N+]=[N-]`, for which the composite z-score in [1] was 0.78; in experiment [2] it was 0.996; in experiment [3], 0.242; in experiment [4], 0.0758; in [5], 1.05; in experiment [6], 0.0452. Moreover, the composite z-score was 0.543 in [8]; -0.0321 in experiment [9]; 0.0122 in experiment [11]; -0.233 in experiment [16]; -0.212 in experiment [17]; 0.0478 in [18]. Besides, the results for the composite z-score in experiment [19] and in [20] were -0.249 and 0.838, respectively. For the same compound, the z-score in experiment [7] is 0.00108; in experiment [10] it was 0.668 (inactive); in [12], -4.22 (inactive); in [13], -0.88 (inactive); in experiment [14], -1.03 (inactive); in [15] it was -1.5 (inactive).
Regarding `O=c1cccc(-c2cccc3ccccc23)o1`, the composite z-score is 0.874 in [1]; 1.2 in experiment [2]; 1.35 in experiment [3]; 0.708 in experiment [4]; 0.26 in experiment [5]; -0.32 in [6]. The composite z-score in experiment [8] is -0.789; in [9], 0.8; in experiment [11], -0.0859; in [16] it was 0.112; in experiment [17], -0.0471; in experiment [18], 0.272. The composite z-score in experiment [19] is -0.0514; in experiment [20], -0.343. Moreover, the z-score in [7] was 0.316; in experiment [10] it was 1.52 (inactive); in experiment [12], -0.779 (inactive); in experiment [13] it was -0.469 (inactive); in experiment [14], 0.182 (inactive); in [15], 0.092 (inactive).
